Most compounds without a hit are left out; they make up all but 10% or so of the library.
L major viab = reduces viability of Leishmania major promastigotes | resazurin fluorescence viability | inhibition, % at 10 µM | actives 9% (n = 200,000) | AID 1063; in the data active means inhibition above about 50%;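 further: promastigotes grown with compound for 44 hours at 28 °C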
Insulin prom inh = TRM-6 insulin promoter activity inhibition | AID 1273 | inhibition, % at 2 µM | TRM-6 cells (human fetal islet line), insulin promoter-eGFP reporter, imaging; reporter expression induced with tamoxifen | actives 0.9% (n = 130,000);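 active means inhibition above the mean plus 3 SD, with well images judged a real hit on visual review, cut at about 60% in these data, passing the limit was not always enough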
p97 ATPase inh = human p97 ATPase inhibition; P55072; recombinant p97 ATPase, Kinase-Glo ATP luminescence, 3 h; inhibition, % at 8 µM; actives 0.42% (n = 220,000); AID 1481; in the data active means inhibition above about 15%
PTEN del growth = suppresses growth of cells with PTEN deletion. HCT116 PTEN-null viability, CellTiter-Glo, 60 h; active compounds read low. viability, % at 10 µM. actives 1.2% (n = 140,000). AID 827;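 active means viability at or below a set limit, 4 SD under the median of all tested compounds, cut at about 3.7% in these data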;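 further: PTEN knockout HCT116 line with beta catenin targeted HCT116 as companion control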
bCat KO growth = beta-catenin-lacking colon tumor cell growth suppression. HCT116 beta-catenin knockout viability, CellTiter-Glo, 60 h; active compounds read low. viability, % at 10 µM. actives 1.5% (n = 140,000). AID 818;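 active means viability at or under a set limit, the compound median less 4 SD, cut at about 6% in these data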
ROMK primary = modulators of human ROMK potassium channel | P48048 | Tet-inducible ROMK, thallium flux fluorescence; actives lie on both sides | B-score at 10 µM | actives 2% (n = 130,000) | AID 1918;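 active means signal ratio slope over the read window, or its plate-corrected B-score, at least 3 SD from the plate mean, either direction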;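 further: B-score of the F/F0 ratio slope over 7 to 12 s after thallium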
Target sequence (P48048 whole entry, looked up): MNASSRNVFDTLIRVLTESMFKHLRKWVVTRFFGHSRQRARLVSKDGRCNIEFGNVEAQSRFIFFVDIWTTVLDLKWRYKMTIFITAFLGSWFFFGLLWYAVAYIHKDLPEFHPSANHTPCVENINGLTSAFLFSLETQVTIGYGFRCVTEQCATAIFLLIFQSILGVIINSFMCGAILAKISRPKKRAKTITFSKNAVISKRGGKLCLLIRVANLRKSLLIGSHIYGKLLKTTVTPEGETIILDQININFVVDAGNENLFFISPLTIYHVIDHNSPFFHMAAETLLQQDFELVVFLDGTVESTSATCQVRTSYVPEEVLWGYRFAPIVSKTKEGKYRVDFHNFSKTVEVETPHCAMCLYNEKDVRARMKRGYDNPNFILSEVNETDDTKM
Each line names hits and unclear results; the compound was inactive in the other large screens.

Cc1ccccc1OCC(=O)N1CCCc2ccccc21	L major viab 53 (no result: ROMK primary)
O=C(CSCc1cccc(Cl)c1)Nc1ccccc1-c1ccccc1	L major viab 86.8
CCN1CCN(CC(O)COc2ccc3c(c2)CCC3)CC1 (stereo unspecified)	L major viab 84
Cc1ccccc1-n1c(SCC(N)=O)nc2sc(-c3ccccc3)cc2c1=O	none
O=C(c1cnc2n(c1=O)CCS2)N1CCN(c2ccc([N+](=O)[O-])cc2)CC1	none (no result: Insulin prom inh, ROMK primary)
CCn1ncc(CN2CCCC(C(=O)c3cccc(OC(C)C)c3)C2)c1C (stereo unspecified)	L major viab 80 (no result: Insulin prom inh, PTEN del growth, bCat KO growth)
CCOC(=O)c1[nH]c2ccc(OC)cc2c1NC(=O)CCN1CCCC(C)C1 (stereo unspecified)	none (no result: Insulin prom inh, ROMK primary)
NC(=O)c1nsc(C(=O)N(c2ccccc2)C(C(=O)NCC2CCCO2)c2cccs2)c1N (stereo unspecified)	L major viab 72.9 (no result: Insulin prom inh, PTEN del growth, bCat KO growth)
CN1CCc2c(sc3ncn4nc(-c5ccccc5O)nc4c23)C1	PTEN del growth 0.7, bCat KO growth 0.8
O=C(COC(=O)c1cccc(C(=O)OCC(=O)NC2CC2)n1)NC1CC1	none (no result: Insulin prom inh, PTEN del growth, bCat KO growth)
CC1CC(C)CN(CCOc2cccc(Cl)c2Cl)C1 (stereo unspecified)	L major viab 91
Nc1nccnc1C(=O)OCC(=O)Nc1cccc(S(=O)(=O)N2CCCCC2)c1	none (no result: Insulin prom inh, ROMK primary)
CC1CC(=O)N(c2ccc(Br)cc2)C(=O)C1	none (no result: L major viab, Insulin prom inh, PTEN del growth, bCat KO growth)
O=C(Nc1ccc(CN2CCOCC2)cc1)c1ccc(-c2cc(Cl)ccc2Cl)o1	L major viab 98.6
O=C(CNC(=O)c1ccc(S(=O)(=O)N2CCCC2)cc1)N/N=C/c1ccc(F)cc1	L major viab 55 (no result: PTEN del growth, bCat KO growth)
COc1cccc(-c2nnc(Nc3nc4c(F)cccc4s3)o2)c1	ROMK primary 9.4
O=C1C(=O)N(C2CCCC2)C(=O)N1Cc1c(F)cccc1Cl	none (no result: PTEN del growth, bCat KO growth)
C/C(=N\NC(=O)c1ccc(O)cc1)c1ccc2c(c1)Nc1ccccc1S2	L major viab 75.4 (no result: Insulin prom inh, ROMK primary)
S=C(NCCc1ccccc1)N1CCN(Cc2ccccc2)CC1	L major viab 57.5 (no result: Insulin prom inh, ROMK primary)
CC1CCN(CCC(=O)Nc2ccc(Br)cc2)CC1	none (no result: PTEN del growth, bCat KO growth)
O=C(NCC(c1cccnc1)N1CCN(c2ccccc2F)CC1)c1cccc(Cl)c1 (stereo unspecified)	L major viab 94
Cc1nc(-n2[nH]c3c(c2=O)CCCC3)[nH]c(=O)c1Cc1ccccc1	L major viab 96.5, PTEN del growth 3.2, bCat KO growth 5.3 (no result: ROMK primary)
Cc1c(Cl)c(C(F)(F)F)nn1CC(=O)N1CCSCC1	Insulin prom inh 100
CCC(NC(=O)c1ccccc1NC(=O)c1ccco1)C(=O)O (stereo unspecified)	L major viab 89.0 (no result: Insulin prom inh)
CC1=C(CC(=O)c2ccc(Cl)cc2)C(=O)c2ccccc2C1=O	PTEN del growth 1.9, bCat KO growth 3.7 (no result: ROMK primary)
COc1cccc(CC2(CO)CCCN(C/C=C/c3ccccc3OC)C2)c1 (stereo unspecified)	none (no result: Insulin prom inh, PTEN del growth, bCat KO growth)
COc1ccc(C(=O)NC(=S)NCCc2ccccc2)cc1	none (no result: Insulin prom inh, PTEN del growth, bCat KO growth)
Cc1cccc(C(=O)NNC(=O)c2ccccc2)c1	none
CCOc1ccc(-c2nnc(SCC(=O)Nc3ccc4c(c3)c3ccccc3n4CC)n2N)cc1	bCat KO growth 3.9 (no result: ROMK primary)
CC(=O)Nc1ccc(NC(=O)Cn2nc([N+](=O)[O-])c(Br)c2C)cc1	none (no result: PTEN del growth, bCat KO growth)
COc1ccc(CCN2C(=NC(=O)CCC(=O)O)SC3CS(=O)(=O)CC32)cc1 (stereo unspecified)	none (no result: ROMK primary)
COc1ccc(-c2csc(NC(=O)CSc3nc(SC)ns3)n2)cc1	L major viab 52
O=C(c1ccc(S(=O)(=O)c2cccc(Cl)c2)c([N+](=O)[O-])c1)N1CCN(Cc2ccccc2)CC1	none
COc1ccc(NC(=S)Nc2cccnc2)c(OC)c1	none (no result: Insulin prom inh, PTEN del growth, bCat KO growth)
CC(C)CC(=O)N1CCC(N2CCN(c3ccccc3)CC2)CC1	L major viab 90.2 (no result: ROMK primary)
Cc1cccc(NC(=O)c2nc[nH]c2C(=O)Nc2ccccc2[N+](=O)[O-])c1	L major viab 57 (no result: ROMK primary)
Cc1ccc(NC(=S)N(CCCN2CCOCC2)Cc2ccccn2)cc1Cl	none
O=C(COc1ccc(C(=S)N2CCOCC2)cc1Cl)Nc1ccccc1Cl	none (no result: PTEN del growth, bCat KO growth)
CCOc1ccc(-c2c(=O)n(OCc3ccccc3Br)c3ccccc3[n+]2[O-])c(OCC)c1	none (no result: Insulin prom inh, PTEN del growth, bCat KO growth)
CN(/N=C/c1c[nH]c2ccccc12)c1cnn(-c2ccc(F)c(Cl)c2)c(=O)c1Cl	none
Cc1ccc(Cl)cc1N1CCN(C(=O)CN(C2CCCCC2)S(C)(=O)=O)CC1	none (no result: ROMK primary)
CC(=O)Nc1c(NC(=O)CC#N)[nH]c2c(c1=O)c(=O)n(C)c(=O)n2C	none (no result: PTEN del growth, bCat KO growth)
C=C(C)COc1ccc(-c2ncncc2Oc2ccc(OC)cc2)c(O)c1	L major viab 65.6
COc1ccc(/C=N/Nc2nccnc2Cl)c(OC)c1	none (no result: Insulin prom inh, PTEN del growth, bCat KO growth)
COC(=O)c1c(NC(=O)C2CC2)sc(C(=O)Nc2ccccc2)c1C	none (no result: Insulin prom inh, PTEN del growth, bCat KO growth)
CCOC(=O)N1CCN(C(=O)c2ccc(SC)cc2OC)CC1	none (no result: Insulin prom inh, PTEN del growth, bCat KO growth)
CCOc1ccc(OCC)c(-c2c(=O)n(OCc3ccccc3Br)c3ccccc3[n+]2[O-])c1	L major viab 71 (no result: Insulin prom inh)
CCOC(=O)c1ccc(CNCc2ccccc2)cc1	L major viab 100
Cc1ccccc1NC(=O)C(=O)NC(C)CCc1ccccc1 (stereo unspecified)	none (no result: ROMK primary)
CC(=O)c1c(C)[nH]c(C(=O)OCC(=O)Nc2cc(S(=O)(=O)N3CCCC3)ccc2Cl)c1C	L major viab 71.5 (no result: Insulin prom inh, ROMK primary)
COc1ccc(C(C(=O)NCCC(C)C)N(CCN2CCOCC2)C(=O)Cn2nnc3ccccc32)c(OC)c1 (stereo unspecified)	none (no result: Insulin prom inh, PTEN del growth, bCat KO growth)
C=CCNC(=O)COC(=O)COc1ccc(Cl)cc1	none (no result: PTEN del growth, bCat KO growth, ROMK primary)
CSCCC(NC(=O)c1ccc([N+](=O)[O-])cc1Cl)C(=O)OCC(=O)C12CC3CC(CC(C3)C1)C2 (stereo unspecified)	L major viab 99
Cc1cc([N+](=O)[O-])nn1Cc1ccc(C(=O)N/N=C/c2ccc(O)cc2O)cc1	L major viab 95
O=C(Nc1cc([N+](=O)[O-])ccc1F)C1CC1	none
O=C(C1CCCO1)N1CCN(C(=S)Nc2ccccc2C(F)(F)F)CC1 (stereo unspecified)	none (no result: Insulin prom inh, ROMK primary)
COc1ccc(N=Nc2cc(C)ccc2O)cc1	none (no result: L major viab, Insulin prom inh, PTEN del growth, bCat KO growth, ROMK primary)
Cc1cc(Cl)c(OCCCCN2CCOCC2)c(Br)c1	L major viab 98
O=C(COC(=O)CC1c2ccccc2CCN1S(=O)(=O)c1ccc(F)cc1)Nc1ccccc1 (stereo unspecified)	none
CC(=O)N1[C@H](Cc2ccccc2)C=C[C@]1(C)C(=O)NCc1ccccn1	none
O=C(CSc1nc2ccccc2o1)N1N=C(c2cccs2)CC1c1ccc(F)cc1 (stereo unspecified)	L major viab 97
CSCCC(NS(=O)(=O)c1ccc(Cl)cc1)C(=O)OCc1c(Cl)cccc1Cl (stereo unspecified)	L major viab 99
CCNC(=S)Nn1cnc2ccccc21	none (no result: L major viab, Insulin prom inh, PTEN del growth, bCat KO growth, ROMK primary)
CCC(C)(C)NC(=O)C(c1ccccn1)N(C(=O)c1csnn1)c1ccc(C)cc1 (stereo unspecified)	none (no result: Insulin prom inh, PTEN del growth, bCat KO growth)
O=C(CN1C(=O)C2CCCCC2C1=O)N1CCN(c2ccccc2)CC1 (stereo unspecified)	none (no result: Insulin prom inh, PTEN del growth, bCat KO growth)
Cc1ccc(NP(=O)(c2ccc(N(C)C)cc2NC(=O)c2cccs2)N2CCOCC2)cc1Cl (stereo unspecified)	L major viab 58 (no result: Insulin prom inh, ROMK primary)

Bioassay records: PubChem, several laboratories
